This is a sample that favours compounds with a hit; in the whole collection about 1.6% have one here.
KCNQ2 enhance – potentiators of rat KCNQ2 potassium channel; CHO-K1 KCNQ2, FluxOR thallium flux fluorescence; hits give high values; B-score at 10 µM; 310,000 compounds, 0.54% hits; AID 2239, 2010;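 active = fluorescence ratio B-score at least 3 SD of library B-scores, with initial fluorescence B-score within 3 of them, cut at about 5.3 in these data; same plate scores as AID 2156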;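 note: B-score of peak minus minimum over baseline fluorescence ratio after K+ and Tl+ stimulus; positive B-score means potentiation of KCNQ2 with more thallium influx and brighter signal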
KCNQ2 block – rat KCNQ2 potassium channel inhibitors, primary screen, cell-based, CHO-K1, FluxOR thallium flux, B-score; Potassium voltage-gated channel subfamily KQT member 2 (Rattus norvegicus), O88943; 20 min; hits give low values; B-score at 10 µM; 310,000 compounds, 1.1% hits;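 active = fluorescence ratio B-score at most minus 3 library SDs, with starting brightness B-score within 2 library SDs, cut at about -5.5 in these data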
KCNQ2 inh conf – rat KCNQ2 potassium channel inhibitors, confirmation, cell-based, thallium flux. KCNQ2-expressing cells, inhibition; hits give low values. AID 493025, 2011. 1,000 compounds, 57% hits. activity change, negative = inhibition, % at 10 µM. shares compounds with KCNQ2 block
KCNQ1 spec – human KCNQ1 channel inhibition, counter-screen for KCNQ2 inhibitor project, cell-based, FluxOR thallium flux; AID 493026, 2011; 1,000 compounds, 15% hits; KCNQ1-expressing cells, FluxOR thallium flux fluorescence; hits give low values; shares compounds with KCNQ2 block; activity change, negative = inhibition, % at 10 µM;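 active = activity change at least 3 SD of negative controls below their mean in both duplicate wells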;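 note: CHO cells stably transfected with KCNQ1 and depolarized by potassium stimulus; peak minus minimum fluorescence over baseline after thallium addition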
Target sequence (P51787 whole entry, looked up): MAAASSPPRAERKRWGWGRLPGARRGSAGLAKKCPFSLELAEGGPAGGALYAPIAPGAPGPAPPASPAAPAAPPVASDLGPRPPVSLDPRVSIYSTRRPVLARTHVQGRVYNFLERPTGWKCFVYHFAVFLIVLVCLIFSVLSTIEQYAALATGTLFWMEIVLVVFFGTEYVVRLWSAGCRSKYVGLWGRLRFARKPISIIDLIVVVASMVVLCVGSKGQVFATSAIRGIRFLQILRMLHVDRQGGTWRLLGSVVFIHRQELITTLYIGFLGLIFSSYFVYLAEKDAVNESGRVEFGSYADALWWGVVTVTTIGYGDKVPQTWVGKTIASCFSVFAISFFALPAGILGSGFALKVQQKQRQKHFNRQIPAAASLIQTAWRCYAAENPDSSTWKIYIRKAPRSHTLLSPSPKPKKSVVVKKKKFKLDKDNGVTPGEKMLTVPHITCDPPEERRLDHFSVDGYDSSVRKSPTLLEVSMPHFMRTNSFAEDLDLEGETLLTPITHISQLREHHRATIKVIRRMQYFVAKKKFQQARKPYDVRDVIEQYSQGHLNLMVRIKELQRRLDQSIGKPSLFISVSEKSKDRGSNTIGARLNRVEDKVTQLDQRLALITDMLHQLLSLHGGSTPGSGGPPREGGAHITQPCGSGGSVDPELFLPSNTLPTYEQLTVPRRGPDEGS
CHO Tl ctr – thallium flux change in parental CHO cells, counter-screen for KCNQ2 inhibitor project; shares compounds with KCNQ2 block; hits give low values; 1,000 compounds, 14% hits; activity change, % at 10 µM; AID 493029, 2011
KCNQ2 inh confirm – rat KCNQ2 channel inhibitors, confirmation, cell-based, automated patch clamp, single concentration; 550 compounds, 49% hits; calls only at 10 µM; KCNQ2-expressing cells, automated patch clamp current; AID 588531, 2011; shares compounds with KCNQ2 block
Hits are given with their value; 0 = inactive; - = not tested or not shown; + = active, no number. Unless noted, the rule behind the calls is not given here.

SMILES | KCNQ2 enhance | KCNQ2 block | KCNQ2 inh conf | KCNQ1 spec | CHO Tl ctr | others
CN(CCOc1ccccc1)C(=O)C1CCC(=O)N(CCc2ccc(Cl)cc2)C1 (stereo not given) | 0 | -7.8 | 0 | 0 | 0
CCCc1nc2nc(C)c(NS(=O)(=O)c3ccc(Cl)cc3)c(=O)n2[nH]1 | - | 0 | - | - | -
Cn1c(CNC(=O)c2ccccc2F)nnc1SCCOc1ccccc1 | 0 | 0 | - | - | -
COCCn1c(SC(C(=O)Nc2cc(C)ccc2OC)c2ccccc2)nnc1-c1ccc(Cl)cc1 (stereo not given) | 0 | -9.5 | 0 | 0 | 0
CC(=O)COc1coc(CN2CCN(c3ccc(F)cc3)CC2)cc1=O | - | 0 | - | - | -
Cc1ccc(N(CCC#N)C(=O)CN2C(=O)NC(Cc3ccccc3)C2=O)cc1 (stereo not given) | - | 0 | - | - | -
N#CN(Cc1ccccc1)Cc1ccccc1 | - | 0 | - | - | -
Cc1c(CCOC(=O)C23CC4(C)CC(C)(CC(C)(C4)C2)C3)sc[n+]1CC(=O)c1ccccc1 | - | 0 | - | - | -
Brc1cccc(CNc2nc3ccccc3n2CCN2CCOCC2)c1 | 0 | -8.44 | 0 | 0 | 0
CN1/C(=C\C(=O)c2cncc(Br)c2)C(C)(C)c2ccccc21 | 0 | -8 | -40% | -43% | -37% | KCNQ2 inh confirm=0
Cc1c2cnn(CC(=O)NCCN3CCOCC3)c(=O)c2c(C)n1Cc1ccc(F)cc1 | 0 | 0 | - | - | -
COc1ccc(C(=O)CSc2nnc(CNC(=O)c3ccccc3)o2)cc1 | 0 | 0 | - | - | -
O=C1NC2(CCCCC2)C(=O)N1CC(=O)N(Cc1ccccc1)c1ccccc1 | - | 0 | - | - | -
O=C(Nc1ccccc1NC(=O)c1csnn1)c1csnn1 | - | 0 | - | - | -
CCOC(=O)N1CCC(N(CCOC)C(=O)Nc2ccc(Cl)c(Cl)c2)CC1 | 0 | -9.4 | -25% | 0 | 0
CN1CCN(c2cc(-c3ccccc3)nc3cc(-c4ccc(F)cc4)nn23)CC1 | - | 0 | - | - | -
Cc1cccn2cc(CCNS(=O)(=O)c3cccs3)nc12 | - | 0 | - | - | -
O=c1c2sc3ccccc3c2[nH]c(=S)n1CCN1CCOCC1 | 0 | 0 | - | - | -
CCOC(=O)c1ccc2c(c1)nc(COc1ccc3ccccc3c1)n2CC | 0 | -9.08 | 0 | 0 | 0
CCC(=O)N1CCc2cc(S(=O)(=O)N3CCN(c4cc(C)ccc4C)CC3)ccc21 | - | 0 | - | - | -
CC(=O)C1=C(O)C(=O)N(C)C1c1ccccc1[N+](=O)[O-] (stereo not given) | - | 0 | - | - | -
COc1ccc(S(=O)(=O)N2CCCCCC2)cc1C(=O)N(C)Cc1ccc(Cl)cc1Cl | 0 | -8.5 | 0 | 0 | 0
Cc1cccc(NS(=O)(=O)c2cccc(C(=O)NCCCN3CCOCC3)c2)c1 | 0 | 0 | - | - | -
O=C(COC(=O)c1c(Cl)cccc1Cl)Nc1cc(Cl)ccc1Oc1ccccc1 | - | 0 | - | - | -
O=S(=O)(c1ccc(Oc2ccc(F)c(Cl)c2)nc1)N1CCOCC1 | 0 | 0 | - | - | -
SMILES | KCNQ2 enhance | KCNQ2 block | KCNQ2 inh conf | KCNQ1 spec | CHO Tl ctr | others
CCOC(=O)C(C)Sc1nc(C2CC2)cc(C(F)(F)F)c1C#N (stereo not given) | 0 | -6.87 | 0 | 0 | 0
COc1cccc(-c2cc(C(=O)Nc3ccccc3)c3ccccc3n2)c1 | 0 | -9.1 | 0 | 0 | 0
COc1ccc(CCNCC(O)Cn2c3ccccc3c3ccccc32)cc1OC (stereo not given) | 0 | -7 | -24% | 0 | 0 | KCNQ2 inh confirm=0
CC(OC(=O)c1cccc(-n2cnnn2)c1)C(=O)NCc1ccccc1 (stereo not given) | 0 | 0 | - | - | -
COc1ccc(C)cc1S(=O)(=O)NC(C)C(=O)Nc1ccc2c(c1)OCO2 (stereo not given) | 0 | 0 | - | - | -
O=C(Nc1ncccn1)c1cc([N+](=O)[O-])cc([N+](=O)[O-])c1 | 0 | 0 | - | - | -
COc1ccc(C(C)=O)cc1CSCC(=O)O | 0 | 0 | - | - | -
Cc1ccc(N2CC(C(=O)OCC(=O)Nc3ccccc3F)CC2=O)cc1 (stereo not given) | - | 0 | - | - | -
COc1ccc(-c2cc(C(=O)N3CCCCCC3)c3cc(C)ccc3n2)cc1 | 0 | -8.5 | -30% | 0 | 0 | KCNQ2 inh confirm=+
O=C(CC12CC3CC(CC(C3)C1)C2)Nc1ccccc1N1CCOCC1 | 0 | -6.8 | -30% | -34% | -20% | KCNQ2 inh confirm=0
c1ccc(OCCN2CCN(Cc3nc(-c4ccc5c(c4)OCO5)no3)CC2)cc1 | - | 0 | - | - | -
Cn1cc(Br)c(C(=O)Nc2ncc(Br)s2)n1 | 0 | 0 | - | - | -
COc1ccccc1C(C)NCC(=O)NC(=O)NCc1ccco1 (stereo not given) | - | 0 | - | - | -
Cc1ccc(S(=O)(=O)c2nc(-c3ccccc3Cl)oc2N(C)C)cc1 | - | 0 | - | - | -
CCn1c(=S)sc2c(=O)[nH]c(SCC(=O)Nc3cc(OC)ccc3OC)nc21 | - | 0 | - | - | -
O=C(CSc1cn(CCNC(=O)c2ccccc2F)c2ccccc12)NCC1CCCO1 (stereo not given) | 0 | 0 | - | - | -
O=C(NCc1ccccn1)C(C(=O)c1cccc([N+](=O)[O-])c1)n1cc(Cl)ccc1=O (stereo not given) | - | 0 | - | - | -
COc1ccccc1N1CCN(C(=O)C(Cc2ccccc2)NC(=O)C2CCCCC2)CC1 (stereo not given) | 0 | -7.4 | -33% | 0 | 0 | KCNQ2 inh confirm=+
Cc1ccc(NC(=O)C(NC2CCCC2)c2ccccc2)cc1Cl (stereo not given) | 0 | -6.8 | -36% | -39% | -36% | KCNQ2 inh confirm=0
Cn1cnnc1SCCC(=O)Nc1ccccc1 | 0 | -8.3 | 0 | 0 | 0
O=C(NCCC(=O)N(CCc1ccccc1)Cc1ccccc1)c1ccccc1Cl | 0 | -6.7 | -32% | 0 | 0 | KCNQ2 inh confirm=+
CCOc1cc(CNC2CCCC2)ccc1OCc1ccccc1Cl | - | 0 | - | - | -
Cc1c(CNCCC2=CCCCC2)c(C(=O)O)c(C)n1Cc1ccccc1 | 0 | 0 | - | - | -
CCc1noc(C)c1C(=O)Nc1cc(S(=O)(=O)N(CC)CC)ccc1N1CCOCC1 | 0 | 0 | - | - | -
O=S(=O)(NCCOc1ccccc1Cl)c1ccc2oc3ccccc3c2c1 | 0 | -6.8 | 0 | 0 | 0
SMILES | KCNQ2 enhance | KCNQ2 block | KCNQ2 inh conf | KCNQ1 spec | CHO Tl ctr | others
COc1ccc(-c2oc3c(CC=C(C)C)c(O[C@@H]4O[C@H](CO)[C@@H](O)[C@H](O)[C@H]4O)cc(O)c3c(=O)c2O[C@@H]2O[C@@H](C)[C@H](O)[C@@H](O)[C@H]2O)cc1 | - | 0 | - | - | -
Cc1cccc(NC(=O)c2ccc(COc3cccc4ccccc34)o2)n1 | 0 | -8.8 | -38% | -34% | -28% | KCNQ2 inh confirm=0
CCOc1ccc(CNc2nc3ccccc3n2CCN2CCOCC2)cc1 | - | 0 | - | - | -
Cc1ccc(OCC(=O)N2CCc3ccccc3C2)c(C)c1 | 0 | -7.8 | -30% | 0 | 0 | KCNQ2 inh confirm=+
COc1cccc(C(=O)NCCS(=O)(=O)NCc2ccco2)c1 | - | 0 | - | - | -
Cc1cccc(-n2nc3c(c2NC(=O)c2ccc(Br)o2)CSC3)c1 | 0 | -9 | -28% | 0 | 0 | KCNQ2 inh confirm=0
COc1ccccc1N1CCN(c2nc(C)nc3c2oc2ccccc23)CC1 | 0 | -6.9 | 0 | 0 | 0
Cc1cc(OCC(=O)N2CCOCC2)ccc1NC(=O)c1ccccc1C | - | 0 | - | - | -
O=C(C1CCOCC1)N1CCCC(N2CCN(c3ccc(F)cc3)CC2)C1 (stereo not given) | - | 0 | - | - | -
O=C(/C=C/NCc1cccnc1)c1ccc(Br)cc1 | 0 | 0 | - | - | -
CCOC(=O)N1CCN(C(=O)CSc2ccc3nnc(-c4cccnc4)n3n2)CC1 | 0 | 0 | - | - | -
CC(=O)/C=C(\C)N=Nc1c(O)[nH]c2ccccc12 | 0 | 0 | - | - | -
O=C(CSCc1ccccc1Cl)NCCSc1ccccn1 | - | 0 | - | - | -
Cc1ccc(C(OCC(O)CN2CCCCC2CO)c2ccccc2)cc1 (stereo not given) | 0 | 0 | - | - | -
